Each compound was assayed against Protein-tyrosine kinase 6 (Homo sapiens) (UniProt Q13882). Conditions: at 1 µM.
Chain of Protein-tyrosine kinase 6 (Homo sapiens) (Q13882 whole entry, looked up): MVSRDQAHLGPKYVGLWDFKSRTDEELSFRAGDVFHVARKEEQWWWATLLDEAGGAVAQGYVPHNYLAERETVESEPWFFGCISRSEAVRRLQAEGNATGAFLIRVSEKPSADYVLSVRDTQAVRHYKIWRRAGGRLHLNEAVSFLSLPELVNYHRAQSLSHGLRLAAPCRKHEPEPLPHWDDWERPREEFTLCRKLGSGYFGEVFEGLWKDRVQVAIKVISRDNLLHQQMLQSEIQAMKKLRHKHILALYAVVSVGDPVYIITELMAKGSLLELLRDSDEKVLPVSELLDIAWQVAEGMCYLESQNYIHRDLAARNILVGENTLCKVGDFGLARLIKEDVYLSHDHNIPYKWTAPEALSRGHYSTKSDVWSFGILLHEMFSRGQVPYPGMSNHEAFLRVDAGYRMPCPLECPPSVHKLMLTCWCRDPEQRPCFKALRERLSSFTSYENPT

SMILES | inhibition
CN(C)c1ccc2c(c1)/C(=C/Nc1ccc(S(N)(=O)=O)cc1)C(=O)N2 | 2.14%
CN(c1ccc(NC(=O)Nc2c(Cl)cccc2Cl)cc1)c1ccnc(Nc2cccc(CS(C)(=O)=O)c2)n1 | 44%
Fc1ccc(-c2c(-c3ccncc3)nc3n2CCS3)cc1 | 4.76%
N#Cc1ccc(Oc2nccc(-c3c(-c4ccc(F)cc4)ncn3C3CCNCC3)n2)cc1 | 4.81%
CN1CCN(CCCNc2nc3ccc(Oc4ccc(NC(=O)Nc5cc(C(F)(F)F)ccc5F)cc4)cc3[nH]2)CC1 | 1.35%
COc1cc(Nc2ncc(-c3ccccc3)o2)cc(OC)c1OC | 4.16%
COc1cc2ncn(-c3cc(OCc4cccs4)c(C(N)=O)s3)c2cc1OC | 7.01%
COc1cc2ncn(-c3cc(OCc4ccccc4C(F)(F)F)c(C(C)=O)s3)c2cc1OC | 3.98%
CN(C)CCCNc1nccc(-c2c(-c3ccc(F)cc3)nn3cc(C(F)(F)F)ccc23)n1 | 4.39%
c1ccc(Oc2ccc(Nc3ncc(-c4ccccc4)o3)cc2)cc1 | -0.31%
Fc1ccc(-c2ncn(CCCN3CCOCC3)c2-c2ccncc2)cc1 | -0.48%
COc1ccc2cc(-c3c(-c4ccncc4)nc(-c4ccc([S+](C)[O-])cc4C)n3C)ccc2c1 (centres undefined) | 81.2%
CS(=O)(=O)CCNCc1cc(-c2cc3c(Nc4ccc(OCc5cccc(F)c5)c(Cl)c4)ncnc3s2)cs1 | 5.98%
O=C1Nc2ccc(I)cc2C1=Cc1cc(Br)c(O)c(Br)c1 | 6.68%
CCc1cccc(CC)c1/C=C/c1cncc(C(=O)NC)c1 | 3.98%
Fc1ccc(-c2ncn(C3CCNCC3)c2-c2ccnc(Oc3ccc(Oc4ccccc4)cc3)n2)cc1 | 1.93%
COc1ccc(C2=C(N3CCc4ccccc43)C(=O)NC2=O)cc1 | 5.72%

SMILES | inhibition
O=C1Nc2ccccc2/C1=C/Nc1ccc(-n2cncn2)cc1 | 6%
O=C(Nc1n[nH]c2cc(-c3cc(F)ccc3F)ccc12)C1CC1 | 2.23%
CCN(CC)Cc1ccc(Nc2nccc(-c3cnn4ncccc34)n2)cc1 | 15.7%
CCc1ccc(Oc2nccc(-c3c(-c4ccc(F)cc4)ncn3C3CCNCC3)n2)cc1 | 2.5%
O=C(Nc1n[nH]c2nc(-c3ccco3)ccc12)C1CC1 | 1.59%
NC(=O)Cc1ccccc1Oc1nccc(-c2c(-c3ccc(F)cc3)ncn2C2CCNCC2)n1 | 1.21%
CCc1nccc2c1nc(-c1nonc1N)n2CC | -0.37%
NC(=O)c1cc(-c2ccncc2)cc(-c2ccccc2)c1N | 36.9%
COc1ccc(-c2ccc3c(NC(=O)C4CC4)n[nH]c3n2)cc1 | 2.88%
COC(=O)Nc1nc2ccc(Sc3ccc(NC(=O)Nc4cc(C(F)(F)F)ccc4F)cc3)cc2[nH]1 | 1.4%
Fc1ccc(-c2ncn(C3CCNCC3)c2-c2ccnc(Oc3ccc(F)c(F)c3)n2)cc1 | 5.39%
O=C(Nc1n[nH]c2nc(-c3ccc(O)cc3)c(Br)cc12)C1CC1 | 11.1%
Cc1ccc(NC(=O)c2ccoc2)cc1-c1ccc(C(=O)NCC2CC2)cc1 | 4.58%
COc1cc(N2CCN(C(C)C)CC2)ccc1Nc1nc(Nc2ccc(F)cc2C(=O)NC[C@@H](O)CO)c2cc[nH]c2n1 | 7.68%
CCS(=O)(=O)c1ccc(OC)c(Nc2ncc(-c3cccc(-c4ccccc4F)c3)o2)c1 | 10.8%
NS(=O)(=O)c1ccc(N/N=C2\C(=O)Nc3ccc(-c4cnco4)cc32)cc1 | 4.99%
C[C@@H](Oc1cc(-n2cnc3ccc(OC4CCN(C)CC4)cc32)sc1C(N)=O)c1ccccc1Cl | 3.15%

Reference: ChEMBL document CHEMBL1961873, “Compounds: GSK PKIS; Assays: Nanosyn kinase panel” (2012)
